Experimental data: the supplement of paper PMC10498489
In all, about 2,300 compounds went through this assay and about 330 (14%) showed activity. A selection follows. Unmarked numbers belong to inactive results.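 The calls were made as follows: active = median modified Z-score above 1.96; inactive = 1.96 or below.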

test system: HepG2 Srxn1-GFP reporter cells (+30 nM CDDO-Me); assay: Srxn1-GFP intensity median modified Z-score relative to plate median; higher = stronger NRF2 / oxidative stress reporter activation, active = hit call of the paper; conditions: 10 µM; exposure time: 24h
How it was run: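 Per-cell cytoplasmic GFP was measured on confocal images of formaldehyde-fixed, Hoechst-stained HepG2 Srxn1-GFP BAC reporter cells, excluding images with fewer than 100 cells. Before this, the cells (20,000 per well, 96-well plates) were co-exposed for 24 h to compound at 10 μM and an NRF2 activator at 30 nM with ≤0.1% DMSO, in three replicate plates. Each value is the median over replicates of the per-plate modified Z-score of GFP intensity. That score was scaled with 1.4826 × median absolute deviation.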

SMILES	Srxn1-GFP intensity median modified Z-score
CCOC(=O)C1=C(COCCN)N=C(C)C(C(=O)OC)C1c1ccccc1Cl (centres undefined) [euspeclibcmpd713]	22.6 (active)
COc1ccc(CC(N)C(=O)N[C@@H]2[C@@H](CO)OC(n3cnc4c(N(C)C)ncnc43)[C@@H]2O)cc1 (some centres undefined) [euspeclibcmpd2118]	2.51 (active)
N=c1[nH]c(=N)c2nc(CNc3ccc(C(=O)NC(CCC(=O)O)C(=O)O)cc3)cnc2[nH]1 (centres undefined) [euspeclibcmpd911]	10 (active)
OCc1c[nH]c2ccccc12 [euspeclibcmpd1454]	0.00439
O=C(O)c1ccc(S(=O)(=O)N(Cl)Cl)cc1 [euspeclibcmpd144]	-0.332
CC(C)CC(NC(=O)C(C)N)C(=O)O (centres undefined) [euspeclibcmpd2380]	-0.0851
CC1C2C(CC3C4CC[C@H]5C[C@@H](O)CC[C@]5(C)C4CC(=O)[C@@]32C)O[C@]12CC[C@@H](C)CO2 (some centres undefined) [euspeclibcmpd1427]	-0.425
CC(C)/N=c1\cc2n(-c3ccc(Cl)cc3)c3ccccc3[nH]c-2cc1=Nc1ccc(Cl)cc1 [euspeclibcmpd891]	7.89 (active)
Cc1cc(-c2ccccc2)n[nH]c1=NCCN1CCOCC1 [euspeclibcmpd383]	1.08
C=C(C)[C@@H]1CC[C@]2(C)CC[C@]3(C)[C@@H](CCC4[C@@]5(C)CC[C@H](OC(C)=O)C(C)(C)C5CC[C@]43C)C12 (some centres undefined) [euspeclibcmpd1452]	-0.35
CC(CN(C)C)CN1c2ccccc2CCc2ccccc21 (stereo not drawn) [euspeclibcmpd531]	0.095
CCC[C@@H]1CC(C(=O)N[C@@H]([C@@H]2O[C@H](SC)[C@H](O)[C@@H](O)[C@H]2O)[C@H](C)Cl)N(C)C1 (some centres undefined) [euspeclibcmpd68]	-0.322
COc1ccc(-c2coc3cc(O)cc(O)c3c2=O)cc1 [euspeclibcmpd1972]	-0.252
C[C@]12C=CC(=O)CC1=CCC1C2C(=O)C[C@@]2(C)C1CC[C@]2(O)C(=O)CO (some centres undefined) [euspeclibcmpd243]	-0.188
Cc1ccc2cccc(OC(=O)c3ccccc3)c2n1	1.25
C[C@]12CCC3c4ccc(OS(=O)(=O)O)cc4CCC3C1CC[C@H]2O (some centres undefined) [euspeclibcmpd2359]	0.435
Cc1nc2ccccc2n1Cc1ccc(Cl)cc1 [euspeclibcmpd2199]	5.5 (active)
Nc1ccc(S(=O)(=O)O)cc1 [euspeclibcmpd2086]	2.19 (active)
CC1CC[C@@]23CC[C@]4(C)[C@@](CCC5[C@@]6(C)CCC(=O)C(C)(C)C6CC[C@]54C)(OC2=O)C3C1C (some centres undefined) [euspeclibcmpd1366]	-0.221
CNC(Cc1ccccc1)C(=O)O (centres undefined)	1.21

SMILES	Srxn1-GFP intensity median modified Z-score
COc1cccc2c(O)c3c(O)c4c(c(O)c3c(O)c12)=C(OC1C[C@H](N)[C@H](O)[C@H](C)O1)C[C@](O)(C(=O)CO)C=4 (stereo partly drawn) [euspeclibcmpd2291]	0.455
CCCCOc1ccc(OCCCN2CCOCC2)cc1 [euspeclibcmpd396]	2.42 (active)
N=c1[nH]c(=O)c2nc(CNc3ccc(C(=O)NC(CCC(=O)O)C(=O)O)cc3)cnc2[nH]1 (centres undefined) [euspeclibcmpd579]	0.101
N=C(N)c1ccc(OCCCCCOc2ccc(C(=N)N)cc2)cc1 [euspeclibcmpd1040]	12.5 (active)
CCCCCCCC/C=C/CCCCCCCCOP(=O)(O)OCC[N+](C)(C)C [euspeclibcmpd1773]	1.28
CO[C@@H]1[C@@H](OC(N)=O)[C@@H](O)[C@H](Oc2ccc3c(=O)c(NC(=O)c4ccc(O)c(CC=C(C)C)c4)c(O)oc3c2C)OC1(C)C [euspeclibcmpd2334]	-0.255
CCOc1cc(/C=C/C(=O)O)ccc1OC	0.394
CC(C)(C)CC(C)(C)c1ccc(OCCOCC[N+](C)(C)Cc2ccccc2)cc1 [euspeclibcmpd33]	9.81 (active)
O=C1CCC(N2C(=O)c3ccccc3C2=O)C(=O)N1 (centres undefined) [euspeclibcmpd588]	-0.192
C#C[C@]1(OC(C)=O)CCC2C3CCC4=CC(=NO)CCC4C3CC[C@@]21CC (stereo partly drawn) [euspeclibcmpd54]	-0.443
Cc1noc(C)c1S(=O)(=O)N1CCN(C(=O)C2=COCCO2)CC1	1.2
CC(=O)S[C@@H]1C=C2CC(=O)CC[C@]2(C)[C@H]2CC[C@@]3(C)[C@@H](CC[C@@]34CCC(=O)O4)C12 (some centres undefined) [euspeclibcmpd269]	-0.784
C=CC[C@]1(O)CCC2C3=C(C=C[C@@]21C)C1=C(CC3)CC(=O)CC1 (some centres undefined) [euspeclibcmpd848]	0.704
Cc1cc2c(s1)N=c1ccccc1=NC2N1CCN(C)CC1 (centres undefined) [euspeclibcmpd2354]	0.441
CC1O[C@@H](Oc2c(-c3ccc(O)c(O)c3)oc3cc(O)cc(O)c3c2=O)[C@H](O)[C@H](O)[C@H]1O (some centres undefined) [euspeclibcmpd1694]	-0.35
COC(=O)C1CCN(C(=O)C(OC(=O)C2CCC(=O)NC2)C(C)C)CC1 (centres undefined)	0.378
COc1ccc2c(c1OC)OC[C@@H](c1ccc(OC)c(OC)c1OC)C2 [euspeclibcmpd1365]	0.0257
CN[C@@H]1C(O)[C@@H](O[C@@H]2[C@@H](O)[C@H](O[C@H]3OC(CN)=CC[C@H]3N)[C@@H](N)C[C@H]2N)OC[C@]1(C)O (some centres undefined) [euspeclibcmpd452]	-0.626
CC(=O)Oc1ccccc1C(=O)Oc1ccccc1C(=O)O [euspeclibcmpd1749]	-0.327
